# According to the supplement of paper PMC10681739:
# What was measured:
# ETS1 [1] = molecular target: T1, ETS1 (UniProt P14921); test: ETS1 binding intensity (PBM fluorescence), ETS1 alone (arbitrary fluorescence units); higher = stronger binding; settings: ETS1 concentration 1 nM; RUNX1 concentration 0 nM
# T1 sequence: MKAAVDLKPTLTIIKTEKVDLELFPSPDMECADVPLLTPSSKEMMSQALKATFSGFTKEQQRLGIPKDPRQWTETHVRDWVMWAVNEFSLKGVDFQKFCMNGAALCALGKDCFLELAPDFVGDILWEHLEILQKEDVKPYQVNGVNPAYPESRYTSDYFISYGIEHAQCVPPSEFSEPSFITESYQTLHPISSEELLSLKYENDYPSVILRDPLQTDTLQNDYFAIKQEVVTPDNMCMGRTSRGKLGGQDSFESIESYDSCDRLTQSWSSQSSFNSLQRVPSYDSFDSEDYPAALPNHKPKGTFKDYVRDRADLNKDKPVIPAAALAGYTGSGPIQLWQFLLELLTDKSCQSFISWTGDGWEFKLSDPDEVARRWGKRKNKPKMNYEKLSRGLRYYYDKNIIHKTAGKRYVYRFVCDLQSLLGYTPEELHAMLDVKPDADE
# ETS1 [2] = molecular target: T1, ETS1; test: ETS1 binding intensity (PBM fluorescence) in presence of RUNX1, normalised to ETS1-only experiment (arbitrary fluorescence units); higher = stronger binding; settings: ETS1 concentration 1 nM; RUNX1 concentration 25 nM
Sequence,ETS1 binding intensity (ETS1 [1]),ETS1 binding intensity (ETS1 [2])
GCACAGGAAAAGCTGCTTTCCGCGTGGTAAATTCAA,484,446
TGCCGGAAGCCCGCCAGGCACAGGACCCGCAGGGGT,588,545
TGAATCATGACAGAGGAAGTGTGGTTCTGTGATTAC,1760,2090
GTTCATCCAGGAAACCCCAACCCAGTGCCGCAGTAT,538,464
AGCACAGGTTCCCAGGAAATGTGGGTTGAACAAGGC,1250,1250
GCACCGTGGCACTTCCGCGAGCGCCGCAGGCCCTGC,461,360
AGCGGGAGGAAGTGCTGCAGTAGCCACAGCAGCCTG,534,737
GTTTCAGTATTTCCTGGTGCGGCGTACCACACCTAC,620,566
GAGCAACCAGGAAGAGCTTTGGCTGTGGGCTAAGAT,511,441
TCACTCCTCTTCCTTCCTGCCACCCACAGGGTCAGC,532,378
TTCTGGACATGCTTCCTGTGGCTTCTCTCCTGCGCT,845,598
TTTCCAGAGGATGTAGCTTCTGCGGGAGAGCTTCAA,546,584
CCAGGGGCACACCGGAACCCACACCTGAAATCACAG,647,739
CTGTGGCCTAGAAGCTTCCTGCCGCAGCTCTGAGGA,534,505
CAGTGGCTTCCTCCCCACCTCCTACCACATTCAATG,517,467
GATCTGCTTGGCTTCCTGTGGTCGCTGACTCACAGT,905,1010
ACAGCATTTCCTGGTGGCCAGATATCTGAGGTTTCA,426,539
TTGGTGGCTTCCTGCCCAGGAGACCACACCCAGCTT,540,486
CAGGGAAGTTCGAACTGGGCGGGGCCCACCGCAGTT,336,488
TGGCTACCCGGAAGGCGCGTTGGCTGCGGCTACGCA,549,926
CGCCCTCCGGAAGAGAGGGCGGACCGCGGCCGCGCA,570,636
TGAGAAGGCAGGATAAGTGACCACATATTTATGCCA,435,874
GAAAGCACGTGTTTCCTGCGGCTGCACCCCAGCACC,479,386
ATGACTTCGAGGAAGTCTTCAGAAACCACAGGCTGA,405,1430
CTGAAGGCTGGGGAGGAAGTGACCGCCCTCATATGC,2120,2330
CTTCTCGCGGAAGCGGCACAAGCCGCAGTACAGCGC,301,495

Sequence,ETS1 binding intensity (ETS1 [1]),ETS1 binding intensity (ETS1 [2])
GATACTCTTCCTGTCATCCCATCCCCACAGCCTTAG,503,501
ACAGGTTCAGGAAGCGGCCGTGGTTGTTAGTGGTGT,718,639
TCTTTTTATTTCCTGTGCAGTCTCGCCCACAGCACT,1070,1030
AGCGGATTCCGGACATAACAATCTACAGCGGTCTTA,444,417
AATAAACAGGAAGGTCTCTTGGAGCTGTGGTCTTGG,677,1110
AGCGGCTCCTTCCGGCGGCGCGGGTTCCCTTCCCTC,624,581
CTCCCCCCACGACTTCCCTCTGTGGCCCCGGGCCGC,677,645
GAGGAGGCTGAGGAGGAAGTGCGGTGGCTGTTCTGC,1290,1470
ACTTCCAGGAAGCCCCATAGTCCAGAAACCCACACA,493,402
GCGCGGCGCGACCGGACGCTGCGGGCGGGGAAGAGG,3230,5990
GCACCATCTCCCGACTTCCGCGGTGTCCCAGGTCCT,559,434
CACCTGCCTTGCTTCCTGCGGTGCAACCGGCGGGAG,499,585
TTTCTTCCTGTTTGCATCACCCCAAACCCACTATCA,514,469
TGAGTCATTTCCTGGGTGGGGGCCACAAGACCAGGT,540,553
ATAAAGGATGTACAGTATTTAGAGAACAGTGGTTAA,553,485
TTTAAGGGCGGAAAGGCTTTAGCCGCAAAATGGCTT,547,2380
CTCCCCCAGCACATCCTCTGCCACCGCTGCCTTTCC,579,361
GGGGCAGGAAACAGCGTCCTGCGCGGGTAGCCCCTG,775,918
CTGCACAAGGAAGCGCCTGTGTTGCTGTGGGCGGAG,472,402
GCACGCGCCGGGCGGAACCCACAGGCCTGGAAGCGA,537,803
TGGCTTGAGCTCAGGAAGTTGTGGCTGCAGTAAGCT,1470,1970
GCGGAGTGTTACGTAGGAAGTGGTTGTGACGTCATT,1190,1540
GCCGGGCACCCCGGAAGACCGCTGGGAACCGGCTTT,1080,1070
GTCAGGAAACACATAGTTGTGTTTAACCTCAGGAAA,466,399
CTTGTTATCCTTCCGGAGGCGGTAACTCATGAGAGA,497,352
TTGGAGACACACAAAGGATGTGGGCTGTGCGTGTGT,1380,1780

Sequence,ETS1 binding intensity (ETS1 [1]),ETS1 binding intensity (ETS1 [2])
CGACGTCACTTCCGCTGGTTCAAGCACCGCGAGACT,1900,1500
GGCTTGATTGAACGAGGATGTGGTTCTTGGGTGGGA,686,1770
ACCAGGATGTAGTTTAGCTTAGGGGTGGTTATATCG,603,494
TAGAAAAGGAAGCAGGGTAGGTGTGGTATCTGGGTC,587,575
CCCTTTTCCTTCCGGCCTGTGCGGCTTATAAGATCT,736,1090
ACACCGCTCAGGAAGACAAAGCCACACCTCACACCG,457,356
AGCAGATTTGCTGCAGGAAACCACCGAGTCTCACGG,1130,1490
CCGACCTTAACGACATCCTGCGGCTCAGCGTGGAGG,489,437
AGAAACGTCAATTTCCTGGCCACAGAATCCACTGCC,608,501
GGGGGCAGGAAGCAGTGCAGCTCCTTAACCCACTTC,842,892
CTCTTCCAGGAAGCCTTCCCTGACCACTGCTTGCTC,396,505
CCAGATTAGGAAACCCACCCGGCCCACAAAAAGCGG,445,302
ACCTCTTCCGAGACCCAAAATGCGCGGTCTGGAGAG,448,328
GATTAAGAGGAAGTGTGTGTGATTATTACCGCTGGA,1310,1540
TGGCTTCCTGTCTGTCCTTCATCAGCCCACAGAGGC,517,529
TGGTTAAGCAGTGCAGGATGTGGGCTGCACTGCTAA,2590,3930
CTAGTTTCCTGTGGCTGCTATGACAAATGACCACAG,403,474
ACAGATCCAAGGAAGCATATCCCGCAAGCAACTGTT,460,589
CTCTTCTCAGGAAGGGGCTGTGGGATGTAGGATTCC,638,610
GAAGAAGTCAGGAAATGCTGCCGCAGCAGCCAGCCC,878,1070
GACGCTCTCTTCCTGTCTTTGTGGCTCCAGAAAGGC,830,630
GAGATAGTCTGGAGGGGAAGTGGTTATAAGTGATAA,797,1290
AAGTCAGAGTTTACTTCCGAACCCACAGTGCCAAGC,423,486
ATGTAAACAAGGATGTGAGTTCTGCGGCCACACTCT,448,763
CATGAGAAACATCCTGCCCAACCACCTGACTACAAG,492,511
GAACTGAAGAAGGCAGGAAGCCACAGGCTCCTGGGT,1730,2280

Sequence,ETS1 binding intensity (ETS1 [1]),ETS1 binding intensity (ETS1 [2])
TTCTCCACTTCCTTCTTTACCTCACCTACCACATAA,568,544
AGGGTGTACTCGGAAGTTTCGAGTGGTTGCTTGGTT,451,513
TACCGCTGCTTCCTGCCTGCGCGGTGAGCCTGTGCC,829,802
CGGCGCTCGCGGAAGTGCCGCGGTGCCTGCTCTGCA,796,759
GCGCGGCTCAGGAAGCGACGCGGTTCAGGGAGCGAA,707,577
TAACGCGAGAACTTCCTGCGGGCCACGCCCTCTTTC,571,462
CAGTCTCCTTCCGCGTCACCTCTGTGACCGCTGTGC,414,583
GGGAGGGCGGAAGGCGGCTCTGCGGCAGCAAGCCCC,476,341
TGGCTGTTCAGCCTTCCGCTTGTGGCTCCACCCCCG,594,493
AAAACCTTGTTGAAAGGATGTGGCTTAGCGAGAGGT,1140,1820
AGAGGAAGTAAATTCTAACAGTGGAAACCACAGATT,647,2290
GGCCGGGGACGGAAGGCGGGCCCGCAGCAGATCCTG,475,362
GTGCAGGCCGGAAGGAAAAGGGTTGTGGGGCTCATT,1180,1420
AGTTTCTCCAGGAAGCGCTGAGGTTTTCTCAGAAGT,763,1160
CGTAGCGAGGAGCGGAAAACGCGGTAACCAAGGCGG,732,1050
GCGTTTCCCCCTTGGGGTTATAGCAACCACCTCCTC,479,358
TGGGCCAGCACGTCCGGGTGGTCAGGACGCGCGCTT,458,451
CGAAGGAGGAAGCTGCACAGGGTGTCTGTGGCTGGC,443,428
CCAGAGCAGGATGTTCTGCTGTGGCTAGATAAGCCC,907,916
AGCTGCGGAGCATCCGCTGCGGTCCTCGCCGAGACC,450,453
AACCAAGAGGATTTCCTGCCCACACACTCAGCGTCT,870,751
CCAGGCGTTTCCGGGTTCCCGCGGTCCCGTCCCCCA,1340,1330
GGACCGGAAGTTAAGGCGTTCGCGGCGTGTGGTAAG,8560,11800
GGCCGGAAAGGGTCTTGAGAGGAGGTGGTTGCCTTA,633,519
